Reference: PubChem BioAssay (NCATS)
Results filed as inconclusive are left out. Entries that show only a call come without a potency. Values without a mark were called inactive. Calls of active or inactive are those of the source. Calls follow the shape of the dose curve; as a rule, active = well fitted curve in the direction sought with a large enough effect; inconclusive = small, poorly fitted or top-dose-only effect, or another doubt; inactive = no such curve, though single readings can be large; an effect the other way counts as inactive or inconclusive.

Key:
[1] = test system: KB-3-1; test: Cytotoxic Profiling of Annotated Libraries Using Quantitative High-Throughput Screening (AID 1296008); details: Five cell lines viability, CellTiter-Glo ATP luminescence, 48-72 h; max response: active compounds read low; also: nearly all actives have a fitted effect of over 60% in size; also: potency is read from the fitted curve at half-maximal effect
Method in brief: (§1)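 Cells exposed to compounds for 48 or 72 hr at 37 degrees Celsius. Viability read as ATP-coupled luminescence with CellTiter-Glo after 10 min at room temperature.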

[2] = test system: NIH3T3; test: as above; details: Five cell lines viability, CellTiter-Glo ATP luminescence, 48-72 h; max response: active compounds read low
Method in brief: as §1

[3] = test system: MCC-13; test: qHTS assay to identify novel small-molecules to repurpose for Merkel cell carcinoma treatment (AID 1296009); details: MCC and control cell lines, CellTiter-Glo viability, 72 h; series mostly up to 46 µM; also: nearly all actives have a fitted effect of over 60% in size; also: potency is read from the fitted curve at half-maximal effect
Method in brief: (§2)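 CellTiter-Glo luminescence after 72 hr compound exposure at 37 degree celsius gave cell viability. Libraries NPC and MIPE were run as 8- and 11-point dose responses; RLUs normalized to DMSO (negative) and no-cell (cytotoxicity) controls.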

[4] = test system: MCC-26; test: as above; details: MCC and control cell lines, CellTiter-Glo viability, 72 h; series mostly up to 46 µM
Method in brief: as §2

[5] = test system: MKL-1; test: as above; details: MCC and control cell lines, CellTiter-Glo viability, 72 h; series mostly up to 46 µM
Method in brief: as §2

[6] = test system: MKL-2; test: as above; details: MCC and control cell lines, CellTiter-Glo viability, 72 h; series mostly up to 46 µM
Method in brief: as §2

[7] = test system: NIH3T3; test: as above; details: MCC and control cell lines, CellTiter-Glo viability, 72 h; at 44.8 µM (top of the series) unless noted
Method in brief: as §2

[8] = test system: UISO; test: as above; details: MCC and control cell lines, CellTiter-Glo viability, 72 h; series mostly up to 46 µM
Method in brief: as §2

[9] = test system: C33A; test: Primary qHTS to identify gynecologic anti-cancer compounds using libraries of approved drugs and bioactive compounds (AID 1345084); details: Gynecologic cancer cell panel viability, ATPlite luminescence, 48 h; series mostly up to 57.5 µM; also: nearly all actives have a fitted effect of over 55% in size
Method in brief: (§3)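 ATP-based viability (ATPlite), 1,000 cells/well, 16 h pre-incubation, 48 h compound at 37 C, 5% CO2, 15 min RT before read.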

[10] = test system: CAOV3; test: as above; details: Gynecologic cancer cell panel viability, ATPlite luminescence, 48 h; series mostly up to 57.5 µM
Method in brief: as §3

[11] = test system: CASKI; test: as above; details: Gynecologic cancer cell panel viability, ATPlite luminescence, 48 h; series mostly up to 57.5 µM
Method in brief: as §3

[12] = test system: Es-2; test: as above; details: Gynecologic cancer cell panel viability, ATPlite luminescence, 48 h; series mostly up to 57.5 µM
Method in brief: as §3

[13] = test system: HeLa; test: as above; details: Gynecologic cancer cell panel viability, ATPlite luminescence, 48 h; series mostly up to 57.5 µM
Method in brief: as §3

[14] = test system: Hek293T; test: as above; details: Gynecologic cancer cell panel viability, ATPlite luminescence, 48 h, control line for the selectivity index; series mostly up to 57.5 µM
Method in brief: as §3

[15] = test system: JEG-3; test: as above; details: Gynecologic cancer cell panel viability, ATPlite luminescence, 48 h; series mostly up to 57.5 µM
Method in brief: as §3

[16] = test system: HaCat; test: Cytotoxic Profiling of Annotated Libraries Using Quantitative High-Throughput Screening (AID 1296008); details: Five cell lines viability, CellTiter-Glo ATP luminescence, 48-72 h; max response: active compounds read low; also: nearly all actives have a fitted effect of over 60% in size; also: potency is read from the fitted curve at half-maximal effect
Method in brief: as §1

[17] = test system: HACAT; test: qHTS assay to identify novel small-molecules to repurpose for Merkel cell carcinoma treatment (AID 1296009); details: MCC and control cell lines, CellTiter-Glo viability, 72 h; at 44.8 µM (top of the series) unless noted; also: nearly all actives have a fitted effect of over 60% in size; also: potency is read from the fitted curve at half-maximal effect
Method in brief: as §2

[18] = test system: WaGa; test: as above; details: MCC and control cell lines, CellTiter-Glo viability, 72 h; series mostly up to 46 µM
Method in brief: as §2

[19] = test system: CRL-7250; test: as above; details: MCC and control cell lines, CellTiter-Glo viability, 72 h; at 44.8 µM (top of the series) unless noted
Method in brief: as §2

[20] = test system: HEK293T; test: as above; details: MCC and control cell lines, CellTiter-Glo viability, 72 h; at 44.8 µM (top of the series) unless noted
Method in brief: as §2

For `O=C(Nc1ccccc1-c1ccc(Cl)cc1)c1cccnc1Cl`, the max response [1] was -17.8%, the outcome [2] was “inactive” and the Potency [3] was “inactive”. The Potency [4] was “inactive”, the Potency [5] was “inactive” and the Potency [6] was “inactive”. The outcome [7] was “inactive [at 92 µM]”, the Potency [8] was “inactive” and the Potency [9] was “inactive”. The Potency [10] was “inactive”, the Potency [11] was “inactive” and the Potency [12] was “inactive”. The Potency [13] was “inactive”, the Potency [14] was “inactive” and the Potency [15] was “inactive”.
In the case of `COc1ccc(C(=O)c2c(C)n(CCN3CCOCC3)c3cc(I)ccc23)cc1`, the outcome [16] is reported as “inactive”, the outcome [2] is reported as “inactive” and the outcome [17] is reported as “inactive”. The Potency [3] was “inactive”, the Potency [4] was “inactive” and the Potency [6] was 1480 nM (active). The outcome [7] was “inactive” and the Potency [18] was “inactive”.
In the case of `CC(C)(C)NC[C@H](O)c1ccc(O)cc1Cl`, the max response [1] is reported as 9.37%, the max response [2] is reported as -4.5% and the Potency [3] is reported as “inactive”. For the same compound, the Potency [4] was “inactive”, the Potency [5] was “inactive” and the Potency [6] was “inactive”. For the same compound, the Potency [8] was “inactive”, the Potency [18] was “inactive” and the Potency [10] was “inactive”. The Potency [11] was “inactive”, the Potency [12] was “inactive” and the Potency [13] was “inactive”. The Potency [14] was “inactive” and the Potency [15] was “inactive”.
With `CN[C@@H]1C[C@@H](c2ccc(Cl)c(Cl)c2)c2ccccc21` the max response [1] was -9.15%.
With `C=C[C@@H]1CN2CCC1C[C@@H]2[C@@H](O)c1ccnc2ccccc12` (stereo partly specified) the max response [16] was -17.4%, the max response [2] was -16.7% and the Potency [3] was “inactive”. The Potency [4] was “inactive”, the Potency [5] was “inactive” and the Potency [6] was “inactive”. For the same compound, the Potency [18] was “inactive”.
For `CS(=O)(=O)c1ccc(C(=O)C2C(=O)CCCC2=O)c([N+](=O)[O-])c1`, the max response [1] was -20.3%, the max response [2] was 4.33% and the Potency [3] was “inactive”. The Potency [4] was “inactive”, the Potency [5] was “inactive” and the Potency [6] was “inactive”. The Potency [8] was “inactive”, the Potency [18] was “inactive” and the Potency [9] was “inactive”. For the same compound, the Potency [10] was “inactive”, the Potency [11] was “inactive” and the Potency [12] was “inactive”. For the same compound, the Potency [13] was “inactive”, the Potency [14] was “inactive” and the Potency [15] was “inactive”.
`CC1=C(C(=O)O)N2C(=O)[C@@H](N)[C@H]2SC1` was tested, and the max response [16] was 3.51%, the outcome [2] was “inactive” and the outcome [19] was “inactive [at 17.4 µM]”. The outcome [20] was “inactive [at 17.4 µM]”, the Potency [3] was “inactive” and the Potency [4] was “inactive”. For the same compound, the Potency [5] was “inactive”, the Potency [6] was “inactive” and the outcome [7] was “inactive [at 17.4 µM]”. The Potency [8] was “inactive”, the Potency [18] was “inactive” and the Potency [9] was “inactive”. The Potency [10] was “inactive”, the Potency [11] was “inactive” and the Potency [12] was “inactive”. The Potency [13] was “inactive”, the Potency [14] was “inactive” and the Potency [15] was “inactive”.
`C=CCON=C(C[C@H]1O[C@@H]2O[C@]3(C)CC[C@@H]4[C@H](C)CC[C@@H]([C@H]1C)[C@@]24OO3)[C@H]1O[C@@H]2O[C@]3(C)CC[C@H]4[C@H](C)CC[C@@H]([C@@H]1C)[C@@]24OO3` was tested, and the Potency [16] was 2960 nM (active), the Potency [1] was 1320 nM (active) and the Potency [4] was “inactive”. For the same compound, the Potency [5] was 1180 nM (active) and the Potency [18] was 1050 nM (active).
In the case of `COC1=CC(C)=C[C@@H](C)[C@@H](O)[C@@H](C)CC(C)=CC=C[C@H](OC)[C@H]([C@@H](C)[C@@H](O)[C@H](C)[C@@]2(O)C[C@@H](O)[C@H](C)[C@@H](C(C)C)O2)OC1=O`, the Potency [1] is reported as 5.9 nM (active), the Potency [2] is reported as 14.8 nM (active) and the Potency [3] is reported as 166 nM (active). The Potency [4] was 4690 nM (active), the Potency [5] was 118 nM (active) and the Potency [6] was 105 nM (active). For the same compound, the Potency [8] was 41.8 nM (active) and the Potency [18] was 118 nM (active).
